Assay [1] can be described thus: reducers of endogenous Her2 protein level, primary screen, SKBR3 breast tumor cells, AlphaScreen, ATP viability (AID 461;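 active = Her2 level under about 52% in both replicate screens, with viability over 70% of control, limit read from the data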;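 as to Her2 level: lower value means less Her2 protein in the cells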;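 as to viability: percent of carrier control wells set as 100% viability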). The following applies: 18-24 h, measured here: SKBR3 viability, ATP luminescence, at 10 µM.
Assay [2] addresses Receptor tyrosine-protein kinase erbB-2 (Homo sapiens) (UniProt P04626). Described as above. The following applies: 18-24 h, at 10 µM, stronger effect = lower value.
Assay [3] can be described thus: SK-BR-3 cell growth inhibitors, pilot screen, 24 h, human (AID 572;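 active = viability at or below 10% of carrier control in both of two separate runs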;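 also: compound exposure lasted between 18 and 24 h rather than exactly 24 h; 100% = carrier-treated control wells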). As to conditions: SK-BR-3 viability, CellTiter-Glo luminescence, at 10 µM, stronger effect = lower value.
Assay [4] in a line: HUVEC growth inhibition – cell-based, human, primary screen (AID 575;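 active = viability at or below 30% in both replicate assays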;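 also: 100% = median of untreated cell wells with 0.1% DMSO on each plate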). The following applies: HUVEC proliferation, CellTiter-Glo luminescence, 72 h; at 10 µM; stronger effect = lower value.
Assay [5] in a line: growth inhibitors of H69AR lung tumor, primary screen, human, duplicate replicates (AID 580;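 active = viability at or under a set limit in both replicates, limit being median viability minus 3 SD, cut at about 48% in these data, passing the limit was not always enough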;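 also: 100% = mean luminescence of untreated wells and 0% = no signal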). As to conditions: H69AR lung tumor cells viability, ATP luminescence, 72 h; at 10 µM; stronger effect = lower value.
Assay [6] in a line: reversal of MRP1-mediated doxorubicin resistance, pilot screen, H69AR cells, doxorubicin co-treatment (AID 601;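 active = viability loss from added drug above about 55%, and viability with drug at most 40%, in both replicates, limit read from the data, passing the limit was not always enough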). As to conditions: CellTiter-Glo, 72 h, at 10 µM; for differential viability (reversal): stronger effect = higher value.
A short description of assay [7]: 384-well plate pilot, post-Golgi transport modulator project, inhibition of yeast transport mutant growth (AID 636; in the data active = inhibition above about 31%). The following applies: absorbance 615 nm, about 18 h, stronger effect = higher value.
Assay [8] can be described thus: growth suppression of yeast trafficking mutant, preliminary HTS, modulators of trafficking downstream of Golgi apparatus project, 1536-format plate, OD 615 nm (AID 637; in the data active = inhibition above about 30%). The following applies: yeast transport mutant growth, absorbance 615 nm, 18 h; stronger effect = higher value.
A short description of assay [9]: OD615 S. cerevisiae growth inhibition, permissive medium, pilot counter-assay, permissive growth control for S. cerevisiae lifespan shortening project (AID 705;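 active = growth inhibition above 25% in both replicates, a cutoff set 3 SD above the mean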). As to conditions: OD615, 24 h, at 10 µM, stronger effect = higher value.
Assay [10] in a line: Restrictive medium S. cerevisiae growth inhibition, OD615, pilot screen of yeast lifespan reduction project, restrictive growth control (AID 706;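 active = growth inhibition above a set limit, 3 SD over mean compound inhibition, in both replicates, cut at about 43% in these data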;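 also: modified DeaD lifespan yeast strain shifted to restrictive glucose medium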). As to conditions: OD615, 48 h, at 10 µM, stronger effect = higher value.
Assay [11] is described as follows: viability gain of MRP-1-high H69AR cells under doxorubicin, pilot screen, MRP-1 activator project, CellTiter-Glo, duplicate (AID 807;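 active = viability increase at or above a cutoff of the median across tested compounds plus 3 SD, cut at about 8.5% in these data, passing the limit was not always enough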;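 also: compound pretreatment 18-22 h then 72 h combined with doxorubicin; 0% = doxorubicin alone and 100% = vehicle without doxorubicin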). As to conditions: H69AR viability with doxorubicin, CellTiter-Glo luminescence; at 10 µM; stronger effect = higher value.
The nature of assay [12]: growth suppression of beta-catenin knockout HCT116, pilot screen, human colon tumor cells (AID 823;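 active = cell viability at or below a set limit in both duplicate runs, the limit being the all-compound median minus 4 SD, cut at about 23% in these data, passing the limit was not always enough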;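 also: 0% = wells killed by 20 µM Hyamine and 100% = untreated DMSO cell wells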). As to conditions: CellTiter-Glo, 60 h, at 10 µM, stronger effect = lower value.
Assay [13] is described as follows: growth suppression of PTEN-deleted HCT116, pilot screen, cell-based, HCT116 clonal line, CellTiter-Glo (AID 824;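 active = viability at or below 27.92% in each of two runs, the all-compound median minus 4 SD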;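 also: 0% = 20 µM Hyamine control and 100% = vehicle cell control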). As to conditions: 60 h, at 10 µM, stronger effect = lower value.
A short description of assay [14]: inhibitors of the yeast RAM network, pilot screen, dse1pr::URA3 reporter, 5-FOA selection (AID 869;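 active = inhibition over a set limit, the all-compound mean plus 3 SD, in both replicate runs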;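 also: 0% = DMSO wells with no growth and 100% = 10 µM 1-NA-PP1 with full growth; RAM network block rescues cells from 5-FOA so hits raise OD615 growth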). The following applies: S. cerevisiae dse1pr::URA3 5-FOA growth, OD615, 2 d; at 10 µM; stronger effect = higher value; strain carries analog-sensitive mutant Cbk1 kinase.
Assay [15] is described as follows: RAM signaling pathway blockade in yeast – S. cerevisiae, Pdr1DBD-CYC8 efflux-inhibited sensitized strain, primary screen (AID 1298).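 Also: 0% = DMSO untreated cells without growth and 100% = 10 µM 1-NA-PP1 full growth; higher means more yeast growth rescued from 5-FOA killing.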 As to conditions: S. cerevisiae cbk1-as DSE1-URA3 strain, 5-FOA growth OD615, 2 d; at 50 µM; stronger effect = higher value.
Setting [16] is: H69AR cells + 2 uM doxorubicin, measured here: viability with 2 uM doxorubicin, stronger effect = lower value.
[17] abbreviates: H69AR cells, compound alone cytotoxicity.

SMILES strings stand for the structures. Results filed as inconclusive are left out. Active and inactive are the calls of the source.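 The calls were made as follows, unless noted: active = RAM network inhibition above 8.4% in each of two replicates, 3 SD over the compound average; inconclusive = above 8.4% inhibition in only one replicate; inactive = 8.4% inhibition or less in each replicate.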

Chain of Receptor tyrosine-protein kinase erbB-2 (Homo sapiens) (P04626 whole entry, looked up): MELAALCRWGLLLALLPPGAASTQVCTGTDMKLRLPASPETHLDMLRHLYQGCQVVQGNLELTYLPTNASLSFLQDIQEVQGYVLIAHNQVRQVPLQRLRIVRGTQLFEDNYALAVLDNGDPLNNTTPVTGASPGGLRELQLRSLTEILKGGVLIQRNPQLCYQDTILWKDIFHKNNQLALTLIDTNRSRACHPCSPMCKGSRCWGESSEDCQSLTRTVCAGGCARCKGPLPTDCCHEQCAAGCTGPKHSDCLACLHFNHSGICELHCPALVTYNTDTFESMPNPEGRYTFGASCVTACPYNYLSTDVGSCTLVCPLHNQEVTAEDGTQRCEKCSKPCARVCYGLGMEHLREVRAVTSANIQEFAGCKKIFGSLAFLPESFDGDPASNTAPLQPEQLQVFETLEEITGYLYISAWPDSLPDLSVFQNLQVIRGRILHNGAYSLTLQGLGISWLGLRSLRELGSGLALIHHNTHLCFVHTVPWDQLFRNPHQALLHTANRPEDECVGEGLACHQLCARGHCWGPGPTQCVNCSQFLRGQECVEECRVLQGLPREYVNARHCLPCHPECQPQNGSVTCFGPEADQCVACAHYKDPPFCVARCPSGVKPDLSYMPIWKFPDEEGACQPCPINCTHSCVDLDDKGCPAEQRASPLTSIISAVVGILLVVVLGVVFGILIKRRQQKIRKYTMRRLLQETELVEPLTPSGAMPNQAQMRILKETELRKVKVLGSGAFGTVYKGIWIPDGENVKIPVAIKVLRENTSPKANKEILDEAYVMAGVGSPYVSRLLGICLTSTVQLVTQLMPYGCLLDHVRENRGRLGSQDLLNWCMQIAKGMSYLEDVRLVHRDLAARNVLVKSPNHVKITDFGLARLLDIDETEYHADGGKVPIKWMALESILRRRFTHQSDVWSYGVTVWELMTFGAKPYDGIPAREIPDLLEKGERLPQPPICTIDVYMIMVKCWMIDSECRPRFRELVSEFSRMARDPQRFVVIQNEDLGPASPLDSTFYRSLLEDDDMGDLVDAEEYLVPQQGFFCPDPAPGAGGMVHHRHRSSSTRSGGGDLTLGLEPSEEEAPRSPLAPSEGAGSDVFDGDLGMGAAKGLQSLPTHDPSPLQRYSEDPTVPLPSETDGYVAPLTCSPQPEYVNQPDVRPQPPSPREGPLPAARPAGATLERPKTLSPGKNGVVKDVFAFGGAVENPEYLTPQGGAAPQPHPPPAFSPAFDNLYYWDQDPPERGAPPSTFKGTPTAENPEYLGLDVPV

For the compound `Cc1c(C#N)c2ccccc2n1CC(=O)N1CCc2ccccc2C1`, the viability in [1] is 102%; in assay [3], 102% (inactive); in [4], 93.5% (inactive); in assay [5], 94.9% (inactive); in assay [6] (setting [16]), 92.2%; in assay [6] (setting [17]), 94.9%. Also, the viability in [12] is 92.9% (inactive); in assay [13], 92.7% (inactive). For the same compound, the Her2 level in assay [2] was 120% (inactive). In assay [6] (H69AR cells + 2 uM doxorubicin), the differential viability (reversal) is 2.7% (inactive). Also, the inhibition in [7] was 6.67% (inactive); in assay [8] it was -3.17% (inactive); in assay [14], 2.05% (inactive). Also, the growth inhibition is -1.57% (inactive) in [9] and -2.33% (inactive) in assay [10]. The viability increase in [11] is -3.16% (inactive). For the same compound, the RAM network inhibition in assay [15] was 4.34% (inactive).
In the case of `COC(=O)CCCCCc1ccc(C(C)=O)s1`, the viability was 86.5% in assay [1]; 86.5% (inactive) in [3]; 105% (inactive) in assay [4]; 100% (inactive) in assay [5]; 86.5% in assay [6] (setting [16]); 100% in assay [6] (setting [17]). Also, the viability in assay [12] was 96.7% (inactive); in [13] it was 95% (inactive). In addition, the Her2 level in assay [2] was 84.5% (inactive). Moreover, the differential viability (reversal) in [6] (H69AR cells + 2 uM doxorubicin) is 13.6% (inactive). The inhibition was -1.33% (inactive) in assay [7], -1.61% (inactive) in assay [8] and 0.02% (inactive) in assay [14]. Also, the results for the growth inhibition in assay [9] and in assay [10] were -3.98% (inactive) and -1.53% (inactive), respectively. Further, in assay [11], the viability increase is 0.73% (inactive). Besides, the RAM network inhibition in assay [15] was 3.12% (inactive).
Take `COc1cc(C2c3c(oc4ccccc4c3=O)C(=O)N2c2ccc(C)cn2)ccc1O` (stereo not drawn): the viability is 66% in assay [1]; 66% (inactive) in assay [3]; 94.6% (inactive) in assay [4]; 101% (inactive) in [5]; 100% in assay [6] (setting [16]); 101% in [6] (setting [17]). The viability in [12] is 91.9% (inactive); in assay [13] it was 88.4% (inactive). For the same compound, the Her2 level in [2] was 114% (inactive). The differential viability (reversal) in [6] (H69AR cells + 2 uM doxorubicin) is 1.23% (inactive). Also, the inhibition in assay [7] is -0.9% (inactive); in assay [8], -4% (inactive); in [14], 0.865% (inactive). Also, the figures for the growth inhibition in assay [9] and in assay [10] were -6.67% (inactive) and -1.33% (inactive), respectively. For the same compound, the viability increase in assay [11] is -2.69% (inactive). Further, the RAM network inhibition in [15] was 4.26% (inactive).
For the compound `CCOC(=O)N1CCC(N2C(=O)c3ccccc3C2Nc2ccccc2C)CC1` (stereo not drawn), the viability was 95.5% in assay [1]; 95.5% (inactive) in [3]; 84% (inactive) in assay [4]; 79.8% (inactive) in assay [5]; 47.8% in [6] (setting [16]); 79.8% in assay [6] (setting [17]). Also, the viability in assay [12] is 88.2% (inactive); in assay [13], 82.5% (inactive). Further, in assay [2], the Her2 level is 96.5% (inactive). Besides, the differential viability (reversal) in assay [6] (H69AR cells + 2 uM doxorubicin) is 32% (inactive). For the same compound, the inhibition in assay [7] is -5.2% (inactive); in assay [8], -8.5% (inactive); in assay [14], 2.58% (inactive). Also, the growth inhibition in assay [9] was -16.1% (inactive); in assay [10] it was -23.2% (inactive). In assay [11], the viability increase is -4.35% (inactive). Further, the RAM network inhibition in assay [15] is 7.43% (inactive).
`CC1Cc2nc(SCC(=O)Nc3nccs3)n(C)c(=O)c2S1` (stereo not drawn): the viability was 90% in assay [1]; 90% (inactive) in assay [3]; 72.7% (inactive) in assay [4]; 77.8% (inactive) in assay [5]; 77.8% in assay [6] (setting [16]); 77.8% in assay [6] (setting [17]). Also, the viability was 105% (inactive) in assay [12] and 96.7% (inactive) in assay [13]. Also, in assay [2], the Her2 level was 89% (inactive). Besides, the differential viability (reversal) in assay [6] (H69AR cells + 2 uM doxorubicin) is -0.05% (inactive). For the same compound, the inhibition is -5.07% (inactive) in [7], -1.67% (inactive) in assay [8] and 1.56% (inactive) in assay [14]. Besides, the growth inhibition was -2.9% (inactive) in assay [9] and -5.05% (inactive) in assay [10]. Also, the viability increase in [11] is -2.52% (inactive). For the same compound, the RAM network inhibition in [15] was 6.27% (inactive).
In the case of `Cc1ccccc1Cn1ccc(NC(=O)c2onc(C)c2Cl)n1`, the viability in [1] is 107%; in assay [3] it was 107% (inactive); in assay [4], 93.6% (inactive); in assay [5], 100% (inactive); in [6] (setting [16]), 83.6%; in assay [6] (setting [17]) it was 100%. In addition, the viability was 103% (inactive) in assay [12] and 91.2% (inactive) in assay [13]. In assay [2], the Her2 level was 106% (inactive). Besides, the differential viability (reversal) in assay [6] (H69AR cells + 2 uM doxorubicin) was 16.8% (inactive). Moreover, the inhibition in [7] was -4% (inactive); in [8], -4.17% (inactive); in assay [14] it was 1.72% (inactive). For the same compound, the growth inhibition is -7.95% (inactive) in [9] and 2.75% (inactive) in assay [10]. In addition, in [11], the viability increase is 4.68% (inactive). In assay [15], the RAM network inhibition was 4.82% (inactive).
As to `COC(=O)C1=C(C)NC(C)=C(C(=O)OC)C1C1CC=CCC1` (stereo not drawn), the viability in assay [1] was 85%; in [3] it was 85% (inactive); in assay [4], 75.4% (inactive); in [5], 100% (inactive); in assay [6] (setting [16]), 77.1%; in assay [6] (setting [17]), 100%. The viability was 90.4% (inactive) in assay [12] and 87.1% (inactive) in assay [13]. Besides, the Her2 level in [2] was 90.5% (inactive). Besides, the differential viability (reversal) in assay [6] (H69AR cells + 2 uM doxorubicin) was 23.3% (inactive). For the same compound, the inhibition was -0.91% (inactive) in assay [7], 6.89% (inactive) in assay [8] and 2.73% (inactive) in [14]. In addition, the growth inhibition in assay [9] is -3.42% (inactive); in assay [10], -21.7% (inactive). The viability increase in assay [11] is -4.18% (inactive). In addition, the RAM network inhibition in [15] is 8.09% (inactive).
Take `CN1CCN(CC(=O)N2c3ccccc3C(C)(c3ccccc3)CC2(C)C)CC1` (stereo not drawn): the viability was 87% in assay [1]; 87% (inactive) in [3]; 78.8% (inactive) in [4]; 65.8% (inactive) in assay [5]; 97.1% in [6] (setting [16]); 65.8% in assay [6] (setting [17]). Further, the viability was 49.1% (inactive) in [12] and 50.7% (inactive) in assay [13]. In [2], the Her2 level is 103% (inactive). Also, the differential viability (reversal) in assay [6] (H69AR cells + 2 uM doxorubicin) is -31.3% (inactive). The inhibition was -0.38% (inactive) in assay [7], 2% (inactive) in [8] and 0.685% (inactive) in assay [14]. Moreover, the growth inhibition is -9.57% (inactive) in assay [9] and -2.67% (inactive) in assay [10]. Further, the viability increase in assay [11] is -6.54% (inactive). In addition, the RAM network inhibition in [15] was 1.99% (inactive).
Consider `COc1ccc(-c2nc(CCNC(=O)c3ccco3)cs2)cc1OC`, for which the viability in assay [1] was 96.5%; in assay [3], 96.5% (inactive); in assay [4], 89.2% (inactive); in assay [5], 77.9% (inactive); in [6] (setting [16]), 77.4%; in assay [6] (setting [17]), 77.9%. For the same compound, the viability in assay [12] is 95.3% (inactive); in [13] it was 87.7% (inactive). Besides, the Her2 level in assay [2] is 102% (inactive). Moreover, the differential viability (reversal) in assay [6] (H69AR cells + 2 uM doxorubicin) was 0.52% (inactive). In addition, the inhibition in assay [7] was -4.67% (inactive); in assay [8], -2.95% (inactive); in assay [14], 0.415% (inactive). For the same compound, the growth inhibition in assay [9] was -4.64% (inactive); in assay [10] it was -8.75% (inactive). In addition, the viability increase in assay [11] is -3.3% (inactive). The RAM network inhibition in assay [15] is -1.56% (inactive).

Values taken from PubChem BioAssay.
